Inhibition data for 36 compounds are collected here from ChEMBL document CHEMBL3433997, “St. Jude Leishmania screening dataset” (2016).

What all share (type): functional
In assay [1] the target is Solute carrier family 2, facilitated glucose transporter member 1 (Homo sapiens) (UniProt P11166). Put plainly: ST_JUDE_LEISH: Cytotoxicity at 2uM final concentration against transgenic Leishmania Mexicana promastigotes LmGLUT1 that are glucose transport deficient and complemented with the human glucose transporter GLUT1. Activity is measured by DNA content using SYBR green in vitro.
Solute carrier family 2, facilitated glucose transporter member 1 (Homo sapiens), sequence (P11166 whole entry): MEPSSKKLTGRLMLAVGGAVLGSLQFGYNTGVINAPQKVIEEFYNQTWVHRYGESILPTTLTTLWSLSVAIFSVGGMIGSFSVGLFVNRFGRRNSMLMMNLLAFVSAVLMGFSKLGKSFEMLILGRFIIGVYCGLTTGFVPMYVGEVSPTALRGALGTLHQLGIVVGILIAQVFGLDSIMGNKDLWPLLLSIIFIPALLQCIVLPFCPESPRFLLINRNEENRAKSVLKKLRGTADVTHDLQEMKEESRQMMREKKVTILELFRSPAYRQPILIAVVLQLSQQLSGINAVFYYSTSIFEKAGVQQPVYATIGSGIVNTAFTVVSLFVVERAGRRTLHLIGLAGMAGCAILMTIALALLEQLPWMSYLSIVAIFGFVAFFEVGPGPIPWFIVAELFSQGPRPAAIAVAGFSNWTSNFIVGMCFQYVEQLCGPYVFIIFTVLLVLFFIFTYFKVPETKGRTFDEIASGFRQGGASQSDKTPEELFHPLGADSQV

The target of assay [2] is Hexose transporter 1 (Plasmodium falciparum) (UniProt O97467). In words: ST_JUDE_LEISH: Cytotoxicity at 2uM final concentration against transgenic Leishmania Mexicana promastigotes LmPfHT that are glucose transport deficient and complemented with the Plasmodium falciparum hexose transporter. Activity is measured by DNA content using SYBR green in vitro.
For assay [3], the target named is Glucose transporter (Leishmania mexicana) (UniProt O61059). Put plainly: ST_JUDE_LEISH: Cytotoxicity at 2uM final concentration against transgenic Leishmania Mexicana promastigotes LmGT2 that are glucose transport deficient and complemented with the L. Mexicana glucose transporter 2. Activity is measured by DNA content using SYBR green in vitro.

As to `COc1ccccc1C(=O)Nc1cccc(N2CCC(NCc3ccc(-n4cccn4)cc3)CC2)c1`, the values for the inhibition in assay [1], in assay [2] and in assay [3] were 9.93%, 10.7% and 5.84%, respectively.

With `CC(C)C[C@H](Nc1ccnc(NCC2CCCCC2)n1)C(=O)NCCOc1ccccc1`, the figures for the inhibition in assay [1], in assay [2] and in assay [3] were 2.57%, 3.02% and 2.47%, respectively.

With `CCOC(=O)CCCOc1c(OC)cc(Cc2cnc(N)nc2N)cc1OC`, the inhibition in assay [1] is -1.3%; in assay [2] it was -0.68%; in assay [3], -2.34%.

As for `O=C(Nc1ccc(OC2CCN(Cc3ccc(F)cc3)C2)c(Cl)c1)c1ccco1` (stereo not drawn), the values for the inhibition in assay [1], in assay [2] and in assay [3] were 3.67%, 3.44% and 3.01%, respectively.

`CCC1(C)CC(CCNCc2ccccc2O)(c2ccccc2OC)CCO1` (stereo not drawn): the inhibition in assay [1] is 0.62%; in assay [2], -0.31%; in assay [3], 0.88%.

Take `Cc1ccccc1C(O)CNc1ccnc(Nc2cccc(C#N)c2)n1` (stereo not drawn): the inhibition in assay [1] stood at 3.5%; in assay [2] it was 4.38%; in assay [3] it was 0.24%.

As to `COc1ccc(-c2ccc(NC(=O)c3cccc(C#N)c3)cc2)cc1CN1CCNCC1`, the inhibition turned out to be 9.28% in assay [1], 5.74% in assay [2] and 4.28% in assay [3].

Take `N#Cc1ccc2c(c1)CCN(CCC1CCC(NC(=O)c3ccc(-c4ccccn4)s3)CC1)CC2` (stereo not drawn): the figures for the inhibition in assay [1], in assay [2] and in assay [3] were 13.3%, 9.45% and 9.9%, respectively.

For the compound `O=C(Nc1ccc(Cl)cc1)Nc1ccc(Cn2ncc(N3CCCNCC3)c(Cl)c2=O)cc1`, the inhibition in assay [1] came to 2.02%; in assay [2], 5.96%; in assay [3], 2.56%.

For the compound `CCCCNCc1ccc(-c2nc(CN(Cc3ccc(Cl)c(Cl)c3)C(=O)CN(C)C)cs2)cc1`, the inhibition in assay [1] was determined as 50.3%; in assay [2], 52.9%; in assay [3] it was 8.23%.

Regarding `CCC(C)NC(=O)CN1CN(c2ccccc2)C2(CCN(C(=O)c3ccc(-c4ccccc4)cc3)CC2)C1=O` (stereo not drawn), the inhibition in assay [1] amounted to 8.23%; in assay [2], 11.5%; in assay [3], 7.73%.

On to `Cc1sc2nc(CN3CCCC3)nc(-n3c(NCCO)nc4ccccc43)c2c1C`, for which the figures for the inhibition in assay [1], in assay [2] and in assay [3] were 4.18%, 5.54% and 5.9%, respectively.

Take `COc1ccc(C2NCCc3c2[nH]c2ccccc32)cc1CN1CCN(c2ccc(F)cc2)CC1` (stereo not drawn): the inhibition was 3.17% in assay [1], 0.27% in assay [2] and 0.15% in assay [3].

On to `CN1CCc2cc(NS(=O)(=O)c3ccc(-c4ccc(Cl)cc4)cc3)c(OCCCN3CCCCC3)cc2CC1`, for which the values for the inhibition in assay [1], in assay [2] and in assay [3] were 1.09%, -0.92% and 0.92%, respectively.

As for `Cc1ccc(NC(=O)c2ccc3ncccc3c2)cc1OC1CCN(Cc2ccsc2)C1` (stereo not drawn), the results for the inhibition in assay [1], in assay [2] and in assay [3] were 3.87%, 1.3% and 0.48%, respectively.

As for `COc1cc2c(cc1OC)CC(NCc1ccc(-c3ccc4nc[nH]c4c3)cc1)C2`, the inhibition stood at 5.26% in assay [1], 5.44% in assay [2] and 4.38% in assay [3].

In the case of `CCCNC(=O)C1Cc2c([nH]c3ccc(Br)cc23)C2(CCN(CCc3ccccc3)CC2)N1` (stereo not drawn), the results for the inhibition in assay [1], in assay [2] and in assay [3] were -1.4%, 0.12% and 1.33%, respectively.

For the compound `C=CCN1C(=O)C(C(C)=O)=C(O)C1c1ccccc1` (stereo not drawn), the inhibition was -0.92% in assay [1], -4.02% in assay [2] and 0.66% in assay [3].

For the compound `CCOC(=O)C1=C(C)NC2=C(C(=O)CCC2)C1c1cn(Cc2ccc(Cl)cc2Cl)nc1-c1ccccc1` (stereo not drawn), the values for the inhibition in assay [1], in assay [2] and in assay [3] were 2.11%, -1.29% and 1.62%, respectively.

`CCOc1cc(C(=O)N[C@@H](Cc2ccccc2)[C@H](O)CNC(C)(C)c2cccc(OC)c2)cc(N2CCCS2(=O)=O)c1`: the inhibition was 2.48% in assay [1], -0.71% in assay [2] and 0.74% in assay [3].

Turning to `CC(C)CCNCc1ccc(OCc2cccc(COc3ccc(CNCCC(C)C)cc3I)c2)c(I)c1`, the inhibition was 0.58% in assay [1], -0.4% in assay [2] and -0.23% in assay [3].

For `CCCCCN1CCCC(CNS(=O)(=O)c2cccc(C(=O)Nc3ccc(C(F)(F)F)cc3)c2)C1` (stereo not drawn), the inhibition is 0.67% in assay [1], -0.91% in assay [2] and -0.09% in assay [3].

`COc1ccc2nccc([C@@H](O)CN3CCC(NC(=O)c4cccc(-c5cc(C)no5)c4)CC3)c2c1`: the inhibition in assay [1] came to 1.35%; in assay [2], 0.14%; in assay [3], 0.08%.

Take `O=C(c1cccc(Cl)c1)N1CCN(c2ccc([N+](=O)[O-])c(NC3CC3)c2)CC1`: the inhibition in assay [1] turned out to be 0.4%; in assay [2], 2.47%; in assay [3], 0.25%.

Turning to `O=C(NC1CCN(Cc2ccccc2O)C1)c1cccc(C(F)(F)F)c1` (stereo not drawn), the inhibition in assay [1] is 0.25%; in assay [2], 0.49%; in assay [3], -9.49%.

`CO/C(=C\C=C\c1cc2cc(Cl)c(Cl)cc2[nH]1)C(=O)NC1CCN(CCOc2ccccc2)CC1`: the inhibition came out at 8.51% in assay [1], 7.84% in assay [2] and 0.9% in assay [3].

On to `O=C(/C=C/c1ccc(C(F)(F)F)cc1)NCCCCCN1CCCN(C(=O)Nc2cccc(Cl)c2)CC1`, for which the inhibition in assay [1] was -0.19%; in assay [2], -1.13%; in assay [3], 1.47%.

As to `N#Cc1cccc(NC(=O)NC2CCN(CCCCCNC(=O)/C=C/c3ccc(Cl)c(Cl)c3)CC2)c1`, the inhibition in assay [1] is 4.68%; in assay [2], 5.86%; in assay [3], 8.54%.

For the compound `O=S(=O)(c1cccc(F)c1)c1ccc(Nc2ncnc3cc(Br)sc23)cc1Cl`, the inhibition is 3.23% in assay [1], 2.8% in assay [2] and -1.17% in assay [3].

With `NCC1CCCN1Cc1cccc(-c2ccc(-c3nc4cc(C(F)(F)F)ccc4[nH]3)s2)c1` (stereo not drawn), the inhibition was determined as 1.28% in assay [1], 0.87% in assay [2] and 0.38% in assay [3].

Consider `CNC(=O)c1cnc(Nc2ccc(OCC(O)CN(C)C)cc2)nc1Nc1cccc(OC(C)C)c1` (stereo not drawn), for which the inhibition in assay [1] is 2.84%; in assay [2], -0.45%; in assay [3], 1.38%.

`CS(=O)(=O)c1ccc(-c2cnc(N)c(-c3cccc(O)c3)c2)cc1`: the inhibition in assay [1] worked out at 6.6%; in assay [2], 6.49%; in assay [3], 6.07%.

`CCOc1cc(Cc2cnc(N)nc2N)cc(Br)c1OC`: the results for the inhibition in assay [1], in assay [2] and in assay [3] were 0.49%, 2.73% and 2.29%, respectively.

For `O=C(CSc1nc2ccc([N+](=O)[O-])cc2s1)Nc1ccccc1-c1ccccc1`, the inhibition is -0.42% in assay [1], -0.44% in assay [2] and -1.03% in assay [3].

Take `O=C(/C=C/c1ccc(Cl)cc1)NCCCCCN1CCCC(C(=O)Nc2cccc(Cl)c2)C1` (stereo not drawn): the inhibition in assay [1] was 2.85%; in assay [2], 2.1%; in assay [3], 3.91%.

For `Nc1nc(N)c2c(ccc3nn(Cc4cccnc4)cc32)n1`, the inhibition in assay [1] is 5.81%; in assay [2] it was 5.44%; in assay [3], 4.81%.

Usually inhibition stands for the relative decrease from the control value, in per cent.
